About 4,300 (8.3%) of roughly 52,000 compounds were called active. This excerpt belongs to a sample that is enriched for actives. Unmarked numbers belong to inactive results. No stated cut-off is given here; in the data, active means survival mostly below about 52% (no sharp cut-off); inactive means mostly above about 56%.
What follows are compounds tested on DeltatarO mutant (assay: S. aureus survival, RN4220 and DeltatarO strains – OD600, teichoic acid synthesis inhibitors, primary screen (AID 463173)). Conditions: S. aureus RN4220 wild type/DeltatarO growth, OD600, 18 h, active compounds read low, screened at 18.75 µg/mL (by protocol).

SMILES	survival
NC(=O)c1ccc(NC(=O)C2CCN(S(=O)(=O)Cc3ccccc3)CC2)cc1	87%
COc1ccc(NC(=O)c2ccc3c(c2)CCN3S(=O)(=O)c2ccccc2)cc1	92%
CCn1cc(C(=O)NCCc2ccccc2)c(=O)c2cc(S(=O)(=O)N3CCc4ccccc4C3)ccc21	67%
CCOc1ccc(NC(=O)c2cnc(Nc3ccccc3OC)c3ccccc23)cc1	50%
Cc1ccc2oc(=O)c3cc(C(=O)Nc4ccc(C)c(F)c4)sc3c2c1	77%
O=C(CSc1nc(-c2ccc(F)cc2)[nH]c1-c1ccc(F)cc1)Nc1ccc2c(c1)OCO2	97%
CCOc1ccc(OCC)c(NC(=O)C2CCCN(S(=O)(=O)c3cc(Br)cc4c3N(C(=O)CC)CC4)C2)c1 (stereo unspecified)	100%
COc1ccccc1N1CCN(S(=O)(=O)c2c(C)sc3ncn(CC(=O)N(C)c4ccc(Cl)cc4)c(=O)c23)CC1	65%
O=C(NC1CCCCC1)c1ccc(S(=O)(=O)N2CCCC2)cc1	79%
COc1ccc2c(c1)c1c(c(=O)n(Cc3ccccc3)c(=O)n1Cc1ccccc1)n2C	-1% (active)
Cc1ccc2c(c1)C(c1ccc(F)cc1)N(C(=O)COc1ccc(Cl)cc1Cl)CC(=O)N2 (stereo unspecified)	45% (active)
Cc1cc(NC(=O)c2ccc3c(c2)N(Cc2cccc(Cl)c2)C(=O)c2ccccc2S3(=O)=O)ccc1Br	90%
Cc1ccc(CCNC(=O)Cn2nc(C)c3c(C)n(-c4ccc(C)cc4)nc3c2=O)cc1	79%
Cc1nn(C(=O)c2cccc(Cl)c2)c(C)c1S(=O)(=O)N1CCOCC1	82%
CC(C)(C)n1cnc2cc(N=Cc3ccccc3O)ccc21	81%
CCN1C(=O)c2ccccc2Sc2ccc(NC(=O)Nc3cc(C)cc(C)c3)cc21	67%
CC1Cc2ccccc2N1C(=O)CSc1nnnn1Cc1ccccc1 (stereo unspecified)	91%
Cc1ccc(-c2ccc(=O)n(CC(=O)Nc3ccc(C)cc3Cl)n2)cc1	50%
CCc1ccc(CNC(=O)c2cc(-c3ccc(Br)s3)nc3ccccc23)cc1	60% (active)

SMILES	survival
Cc1ccc(-c2csc(-c3nc(-c4ccc(Br)s4)cs3)n2)cc1	82%
COc1cccc(CNC(=O)CN(c2ccc(C(C)C)cc2)S(=O)(=O)c2c(C)n[nH]c2C)c1	56%
CCOc1ccccc1C(=O)Nc1ccc2nc(N(CC)CC)cc(C)c2c1	65% (active)
COc1ccc(C(=O)NCc2nc(-c3cccc(C)c3)no2)cc1OC	98%
Cc1ccc(C(=O)Nc2nnc(S(=O)(=O)N3CCN(c4ccc(F)cc4)CC3)s2)cc1	56%
CCN1CCC(N(Cc2ccc3c(c2)OCO3)C(=O)Nc2cccc(C)c2C)CC1	94%
O=C(Nc1ccccc1-c1ccccc1)NC1CCN(CC(=O)N2CCOCC2)CC1	73%
COc1cccc(C(=O)Nc2nnc(S(=O)(=O)N3CCCC3)s2)c1	33% (active)
COc1cc2c(cc1OC)-c1n[nH]c(=S)n1C(C)(C)C2	90%
Cc1ccc(-c2cc(NC(=O)COc3c(C)cc(C)cc3C)on2)cc1	67%
COc1cccc(NC(=O)c2sc3nc(C)c(C(=O)Nc4ccc(C)cc4C)c(-c4cccs4)c3c2N)c1	122%
COc1ccc(CCNC(=O)CCn2c(=O)c3cccn3c3ccc(F)cc32)c(OC)c1OC	39% (active)
O=S(=O)(c1ccc(-c2cnc(C3CC3)o2)cc1)N1CCN(c2ccccc2F)CC1	87%
Cc1ccccc1CNC(=O)C1CCN(S(=O)(=O)Cc2ccccc2)CC1	75%
CCOC(=O)c1ccc(OCC2c3cc(OC)c(OC)cc3CCN2C(=O)Cc2ccc(F)cc2)cc1 (stereo unspecified)	68%
CCc1ccc(CNC(=O)C(C)n2ccc3cc(S(=O)(=O)N4CCCCCC4)ccc32)cc1 (stereo unspecified)	94%
CCCS(=O)(=O)c1c(Nc2ccccc2C)sc(C(=O)c2ccccc2)c1N	28% (active)
CCCCOc1ccc(CNC(=O)c2ccc3c(c2)N(C)C(=O)C2CCCCN32)cc1 (stereo unspecified)	74%
COc1ccc(-c2nc3ccccc3o2)cc1NC(=O)COc1ccc(C(C)(C)C)cc1	4% (active)

SMILES	survival
Cc1ccc(-c2nnn(CCC(=O)NC(C)(C)C)n2)cc1	91%
O=C(CSc1nc(-c2ccccc2)nc2c1CCCC2)c1ccc(Cl)cc1	76%
Cc1oc(-c2cccc(Cl)c2)nc1CS(=O)(=O)CC(=O)NC(C)CCc1ccccc1 (stereo unspecified)	32% (active)
COc1ccc(OC)c(NC(=O)c2ccc3c(SCC(=O)O)c4c(nc3c2)CCCC4)c1	64%
CCCCC(CC)CNC(=O)c1ccc(Cn2c(=O)[nH]c3cc(OC)c(OC)cc3c2=O)cc1 (stereo unspecified)	72%
O=C(NCCN1CCOCC1)c1ccncc1	96%
CC(=O)Nc1ccc(NCc2cccs2)cc1	101%
COc1ccc(S(=O)(=O)Nc2ccc(-c3cn4c(C)csc4n3)cc2)cc1	94%
Cc1ccc(-c2cn3c(n2)sc2cc(C(=O)NCCC4=CCCCC4)ccc23)cc1	56%
COc1ccc(CN2C(=O)C(NC(=O)c3ccccc3OC)(C(F)(F)F)N=C2c2ccccc2)cc1 (stereo unspecified)	87%
Cc1ccc(NC(=O)c2cc(C)nc3c2c(C)nn3-c2cccc(Cl)c2C)c(C)c1	-5% (active)
CC1(C)CC(=O)C(C=NCc2ccccc2)=C(O)C1	95%
Cc1ccc(NC(=O)Cc2coc3c(C)c(C)ccc23)c(C)c1	96%
Cc1ccc(C)c(CN2CCC(CNC(=O)Cn3ncc4c([nH]c5ccccc54)c3=O)CC2)c1	70%
COC(=O)c1ccccc1NC(=O)c1ccc2nc(CCc3ccccc3)oc2c1	131%
CC(NC(=O)c1ccc(F)cc1)c1nc2ccccc2[nH]1 (stereo unspecified)	83%
CC(NCc1ccc2c(c1)n(C)c(=O)n2C)c1ccccc1 (stereo unspecified)	94%
O=C1C2=C(Nc3ccccc3SC2c2ccccc2C(F)(F)F)c2ccccc21 (stereo unspecified)	24% (active)

From PubChem BioAssay AID463173 (ICCB-Longwood Screening Facility, Harvard Medical School, 2010)
